# Test results published in paper PMC7819943, “Rice protein-binding microarrays: a tool to detect cis-acting elements near promoter regions in rice”.
# Over roughly 68,000 sequences, “fluorescence intensity (a.u.)” has its median near 9,100; the highest 2% begin near 16,000. Many of the other results were omitted from the sample, so the highest values are more common in it than they were.
# Biological target: OsWRKY34 (Oryza sativa, UniProt Q0JBA9 1-250)
# Test: protein-binding microarray (RPBM); PBS, 2% BSA, 51.3 ng/ul salmon testes DNA, 50 uM zinc acetate, 200 nM TF, 25 C, 1 h; high values mean tight binding
# Settings: protein: recombinant; tags: N-terminal polyhistidine and DsRed monomer fusion (pET32a); label: CyDye5-dUTP incorporated in the synthesized complementary strand; 3' TTTTT single-stranded linker to array surface; dsDNA, one strand shown
# Summary of the method: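 An Axon 4000B scanner gave the binding signal as per-feature fluorescence intensity in arbitrary units. This followed washing of a custom Agilent array that had been incubated for 1 h at 25 °C with 200 nM protein in PBS, 2% BSA, salmon testes DNA and 50 µM zinc acetate. The proteins were transcription factors fused at the N-terminus to polyhistidine and DsRed, expressed in E. coli BL21-CodonPlus and purified on Ni–NTA.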
# OsWRKY34, sequence (Q0JBA9 entry or part of it): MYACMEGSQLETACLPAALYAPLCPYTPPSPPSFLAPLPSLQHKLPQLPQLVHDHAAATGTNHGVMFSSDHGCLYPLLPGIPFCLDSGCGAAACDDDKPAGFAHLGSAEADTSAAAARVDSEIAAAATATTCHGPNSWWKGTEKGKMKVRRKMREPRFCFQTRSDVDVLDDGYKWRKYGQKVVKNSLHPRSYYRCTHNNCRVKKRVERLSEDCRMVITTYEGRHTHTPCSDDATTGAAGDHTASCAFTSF
row,Sequence,binding signal
1,TCTTCTTCTTGTTGTTCTTGTTCTTTCTTCTTCCCCTTTTCGGAGTCACCTAGTGCAG,18800 fluorescence intensity (a.u.)
2,GCTTCTCCATCTCGCATCTGCTGCCTCCTAATTTGCTTCGCGGAGTCACCTAGTGCAG,10000 fluorescence intensity (a.u.)
3,ACGCACCAAAACACACGATCCTCTCGGATAAATCACAGCCCGGAGTCACCTAGTGCAG,27500 fluorescence intensity (a.u.)
4,GCTCTCTCTCTCTCTCTCTCTCGCTGTCTCTCTCCCTCCCCGGAGTCACCTAGTGCAG,9110 fluorescence intensity (a.u.)
5,TAACTGCGTTGACATGTCGCCTTGCTATACTCACATTCTTCGGAGTCACCTAGTGCAG,9470 fluorescence intensity (a.u.)
6,GCACGCATGCAGTTCCTTGACCAATTCTCACATCAACCACCGGAGTCACCTAGTGCAG,9100 fluorescence intensity (a.u.)
7,ATTTTGCCCCTTGTTGATCACCACAGAAGAACATGTGCTACGGAGTCACCTAGTGCAG,9790 fluorescence intensity (a.u.)
8,GGGTTTTGGAGTGGTGGTGGTGGAGGATTGGAGTTGGGGTCGGAGTCACCTAGTGCAG,11600 fluorescence intensity (a.u.)
9,GCTTCACCTTCGGCTTCGACTTCGGCTTCGTTTCCTCTTCCGGAGTCACCTAGTGCAG,18600 fluorescence intensity (a.u.)
10,TTCCACGGTTTTCTTTTTTCGGTTTTTATCTTTTCTTTTTCGGAGTCACCTAGTGCAG,13200 fluorescence intensity (a.u.)
11,CGGCGGAGGGAGGATCGGGGTGGGTGGCGCAGCGGCGACGCGGAGTCACCTAGTGCAG,11200 fluorescence intensity (a.u.)
12,TTCTCACATGTTTGACCATTCGTCTTATTAAAAATTTTATCGGAGTCACCTAGTGCAG,11100 fluorescence intensity (a.u.)
13,TCCCACCCGTTTTTATTTTTCTCGGTGGTTAACTTATCTTCGGAGTCACCTAGTGCAG,8170 fluorescence intensity (a.u.)
14,AACCCATTTTCTGCTCTGCTCTTGCTTTGCTTTGCATTTCCGGAGTCACCTAGTGCAG,14000 fluorescence intensity (a.u.)
15,TGACGTTTGACCAAAGTTTTCTTCAATTTTTCAGAAATGGCGGAGTCACCTAGTGCAG,9900 fluorescence intensity (a.u.)
16,CAATTTGGCATTTGGCATTTGCTAGTCTATAGTAGCAAATCGGAGTCACCTAGTGCAG,8130 fluorescence intensity (a.u.)
17,CCCAGATTCGCCCCGCACCGCACCGCCCTTGGCTCGCCCCCGGAGTCACCTAGTGCAG,8340 fluorescence intensity (a.u.)
18,GTCAAATTTCTGTGCTCCATAAGATCTCTTCTCTTTTTTTCGGAGTCACCTAGTGCAG,16700 fluorescence intensity (a.u.)
19,ATGTACTCCCTCCGTTTCAAAATGTTTGACACCGTTGACTCGGAGTCACCTAGTGCAG,12300 fluorescence intensity (a.u.)
20,GGCTTTAATTGATCACTATGAATACTTGGCTTGTTGTCATCGGAGTCACCTAGTGCAG,9040 fluorescence intensity (a.u.)
21,CAAGGCCCGCCCATCCGTCTCCTCACACTCTGGCACACCTCGGAGTCACCTAGTGCAG,8580 fluorescence intensity (a.u.)
22,TCACACGTTTCATTGACGTTTCCTAGCATCCGACCTCTCTCGGAGTCACCTAGTGCAG,9620 fluorescence intensity (a.u.)
23,AATTTTTTTTTGCTTACAAAGGGTGAAACTTTCTCTCTCTCGGAGTCACCTAGTGCAG,8500 fluorescence intensity (a.u.)
